# From PubChem
# An excerpt weighted towards active compounds, which were near 1.7% of everything screened.
# RecA intein inh: blocks M. tuberculosis RecA intein splicing; 290,000 tested, 0.75% active; P9WHJ3; inhibition, % (test concentration not listed); cell-free RecA intein splicing, fluorescence; in the data active means inhibition above about 30%;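 further: 0% = vehicle wells and 100% = reference inhibitor control wells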
# Target sequence (P9WHJ3 whole entry, looked up): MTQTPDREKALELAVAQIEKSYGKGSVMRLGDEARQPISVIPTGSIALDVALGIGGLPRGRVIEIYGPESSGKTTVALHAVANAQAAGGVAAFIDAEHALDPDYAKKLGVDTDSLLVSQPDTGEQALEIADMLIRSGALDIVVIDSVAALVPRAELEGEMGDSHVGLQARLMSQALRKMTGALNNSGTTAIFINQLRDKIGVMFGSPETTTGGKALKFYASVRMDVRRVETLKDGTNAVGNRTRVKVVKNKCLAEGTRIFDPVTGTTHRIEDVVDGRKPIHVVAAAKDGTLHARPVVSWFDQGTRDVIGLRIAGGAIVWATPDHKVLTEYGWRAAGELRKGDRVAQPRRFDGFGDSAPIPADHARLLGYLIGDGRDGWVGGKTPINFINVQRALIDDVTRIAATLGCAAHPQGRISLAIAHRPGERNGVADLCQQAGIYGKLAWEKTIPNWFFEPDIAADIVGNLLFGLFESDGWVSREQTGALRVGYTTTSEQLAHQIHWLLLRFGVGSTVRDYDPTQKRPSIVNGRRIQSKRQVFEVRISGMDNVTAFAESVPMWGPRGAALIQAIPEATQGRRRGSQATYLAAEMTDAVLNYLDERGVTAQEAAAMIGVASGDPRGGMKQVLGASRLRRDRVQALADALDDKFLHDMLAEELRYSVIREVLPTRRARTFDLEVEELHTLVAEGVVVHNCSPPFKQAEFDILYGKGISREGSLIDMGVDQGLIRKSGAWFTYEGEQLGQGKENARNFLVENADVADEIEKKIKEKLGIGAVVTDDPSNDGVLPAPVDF
# CCHF vOTU inh-1: CCHFV vOTU protease inhibition. inhibition, % at 11.5 µM. 370,000 tested, 0.55% active. Pep-AMC fluorescence; further: 0% = vehicle wells with enzyme and 100% = no enzyme wells
# Mtb betalactam: beta-lactam sensitization of Mtb H37Rv; M. tuberculosis H37Rv growth with meropenem, percent inhibition; inhibition, % at 25 µM; 330,000 tested, 0.27% active; AID 434955; call rule not given here;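 further: growth measured after seven days incubation then overnight dye step; 0% = bacteria only wells and 100% = bacteria with antibiotic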
# PfHsp40 rescue: rescue of PfHsp40-mediated yeast toxicity. S. cerevisiae expressing PfHsp40, growth rescue, ATP luminescence. growth rescue, % at 12.5 µM. 340,000 tested, 0.68% active. AID 504582; in the data active means growth rescue above about 28%, passing the limit was not always enough;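 further: yeast W303a lacking pdr1 and pdr3 grown in galactose medium; growth measured after three days at 30 °C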
# Mtb hypoxia inh: inhibitors of hypoxia-regulated fluorescent reporter in Mycobacterium tuberculosis. M. tuberculosis hypoxia-regulated fluorescent reporter, fluorescence. fluorescence inhibition, % (concentration not given with the values). 300,000 tested, 0.1% active; in the data active means fluorescence inhibition mostly above about 23%, no sharp cut-off; inactive means mostly below about 17%
# CCHF vOTU inh-2: CCHFV vOTU protease inhibition, confirmation; shares compounds with CCHF vOTU inh-1; Recombinant CCHFV vOTU, Pep-AMC fluorescence; inhibition, % at 11.5 µM; 1,900 tested, 17% active
# * hit, by the source's call; ? = inconclusive; / = not tested or not shown; ! = not confirmed by another sample. Unless noted, no stated cut-off is given here; in the data, active means inhibition above about 30%; inactive means the rest.
SMILES,RecA intein inh,CCHF vOTU inh-1,Mtb betalactam,PfHsp40 rescue,Mtb hypoxia inh,CCHF vOTU inh-2
CC1=C(C(=O)N(C(C)C)C(C)C)CC(CC(=O)NCc2cccc3ccccc23)C(=O)N1CCCN1CCCC1=O (stereo unspecified),/,6,/,/,/,/
NC(=O)C1CCNc2c(I)cc([N+](=O)[O-])cc2C(=O)NC(CCC(=O)O)C(=O)NC(CO)C(=O)N1 (stereo unspecified),/,/,/,/,7,/
CCCCN1CC(=O)N2C3c4ccccc4OCC3C(c3ccccc3)[C@]2(C)C1=O (stereo partly specified),/,/,/,/,13,/
CC(C)C1S/C(=N/N=C/c2cccs2)NC1=O (stereo unspecified),-1,35*,45,-1,/,-8
COC1=C(N)C(=O)c2nc(C)ccc2C1=O,/,55*,/,-1,/,107*
CCc1ccc2c(CN3CCN(S(=O)(=O)c4cccs4)CC3)cc(=O)oc2c1,0,35*,-2,4,8,-6
Cn1cccc1C=NNC(=O)Cc1ccc(Br)c2ccccc12,/,/,/,/,-12,/
CC(=O)Nc1cc(-c2ccccc2N(C)C)cn2c(-c3cccc(C(F)(F)F)c3)cnc12,/,34*,/,/,/,-2
CCc1nnc(NS(=O)(=O)c2ccc(NC(=O)/C=C/c3ccccc3Cl)cc2)s1,9,35*,-4,1,7,5
Cc1nnc(N/N=C\c2ccc(-c3cccc(C(=O)O)c3)o2)n1N,-8,73*,1,-2,/,-25
O=C(Cn1cnc2c(OCc3ccccc3)ncnc21)NCCCN1CCCC1=O,/,30*,5,-1,-6,3
Cc1cccc(OCC(=O)NCC(=O)NN=Cc2cc(Br)ccc2OCc2ccccc2)c1,/,/,/,/,11,/
CC1OC(=O)C(C)C1CC(O)[C@](C)(O)C1CC[C@@]2(O)C3=CC(=O)C4CC(O)C(O)C[C@]4(C)C3CC[C@]12C (stereo partly specified),/,/,/,/,16,/
O=C(Nc1ccc(N2CCOCC2)cc1)c1cnsn1,1,8,/,0,/,/
Cc1c(P(=S)(c2ccccc2)c2ccccc2)[n+]2ccccc2n1C/C=C/c1ccccc1,/,30*,/,/,/,-33
CC(CSc1ccc(Br)cc1)CN1CCC(O)CCC1=O (stereo unspecified),/,/,/,/,14,/
Cc1oc(-c2ccccc2Cl)nc1CN(C)C(C)c1ccon1 (stereo unspecified),1,6,4,-1,11,/
CCOc1ccccc1C=Nn1c(COc2ccccc2)n[nH]c1=S,/,/,/,/,-6,/
COc1ccc2ccccc2c1C1CC(=O)N2CN(C3CCCCC3)CSC2=C1C#N (stereo unspecified),12,47*,-3,0,4,35*
COc1ccccc1/C=C1\SC(=S)N(CC(=O)NC2CCS(=O)(=O)C2)C1=O (stereo unspecified),2,31*,-5,0,-5,0
CN1CCc2c(sc3c2c(=O)n(-c2ccccc2)c2nnc(SCc4ccccc4)n32)C1,2,31*,10,0,-1,-7
Cc1nc(N)sc1C(=O)NN=Cc1ccco1,/,/,/,/,-3,/
Fc1ccc(-c2cnc[nH]2)cc1,3,-9,28,2,/,/
O=C1/C(=C/c2ccccc2)N=C(N2CCOCC2)N1c1cccc(Cl)c1,1,-8,5,-1,2,/
COc1cc(CN2CCN(C(C)C)C(CCO)C2)ccc1OCc1ccccc1 (stereo unspecified),-3,30*,-8,-1,0,-5
SMILES,RecA intein inh,CCHF vOTU inh-1,Mtb betalactam,PfHsp40 rescue,Mtb hypoxia inh,CCHF vOTU inh-2
O=C1c2ccccc2-c2cccnc21,1,2,-8,0,-5,/
CCOC(=O)CC1c2cc(C(F)(F)F)ccc2S(=O)(=O)N1Cc1ccccc1 (stereo unspecified),/,/,/,/,0,/
CC(=NNC(=O)Cc1c(C)[nH][nH]c1=O)c1cccc(Br)c1,/,/,/,/,0,/
C[C@@H]1CCCCO[C@H](CN(C)C(=O)Nc2ccc(C(F)(F)F)cc2)[C@@H](C)CN([C@H](C)CO)C(=O)c2cc(NC(=O)c3ccncc3)ccc2O1,/,32*,/,/,/,-1
COc1ccc(S(=O)(=O)n2nc(OC(=O)c3ccc(C)cc3)cc2N)cc1,7,35*,-2,-1,11,-7
Cc1ccc(NC(=O)CSc2nnc(-c3cc(-c4ccc(Cl)cc4)n[nH]3)n2N)cc1,/,99*,/,/,/,-1
Cc1ccc(S(=O)(=O)N2[C@@H](c3ccc(Cl)cc3)C(C(=O)O)=CC[C@H]2c2ccc(C(C)C)cc2)cc1,/,27,1,6,10,/
CCc1c(C(=O)N/N=C/c2ccsc2)csc1C,3,30*,-4,1,/,-16
CN(C)c1ccc(N=Cc2cccn2C)cc1,2,42*,-5,-1,/,-13
COc1ccc(N2C(=O)[C@@H]3[C@H](C2=O)[C@H]2c4ccccc4C=CN2[C@@H]3C(C)=O)cc1,11,92*,1,-1,2,92*
COc1ccc(C2C=CCN(C(=O)Oc3ccc(C(F)(F)F)cc3)CC(=O)N2Cc2ccc(F)cc2)cc1 (stereo unspecified),/,/,/,/,2,/
O=C(N=C1c2ccccc2CN1c1ccccc1)c1cccc([N+](=O)[O-])c1,5,30*,-10,2,3,-12
Nc1ccc(N=Nc2ccc(O)cc2)c(N)n1,/,38*,/,2,/,7
CCCCCCCN1C(Nc2ccccc2)=NCC1Cc1ccccc1 (stereo unspecified),/,/,/,/,-5,/
COc1ccc2c(c1)NP(=S)(c1ccccc1)N2C (stereo unspecified),/,38*,/,-1,6,-18
CC1=NN(c2ccc(C(=O)O)cc2)C(=O)/C1=C/c1ccc(-c2ccccc2F)o1,8,/,88,-1,/,/
O=C(CN(Cc1ccccc1Cl)S(=O)(=O)c1ccc(Cl)cc1)NN=Cc1ccc(C(=O)O)cc1,/,/,/,/,9,/
CCN(CC)c1ccc(C=NNC(=O)c2cccc(S(=O)(=O)N3CCOCC3)c2)c(O)c1,/,/,/,/,-6,/
COc1ccc(N2C(=O)CC(SCC(=O)O)C2=O)cc1 (stereo unspecified),0,-1,0,0,17,/
O=C(Cc1ccccc1)N/N=C/c1cc(Br)cc(Br)c1O,0,-13,8,0,/,/
O=S(=O)(Cc1ccccc1)NCc1cccnc1,0,-4,?,-1,-3,/
CC(CC(=O)Nc1ccc(Cl)cc1C(F)(F)F)=NNC(=O)c1ccccn1,/,/,/,/,-1,/
CCC(C)n1c(NC(=O)c2ccccc2)c(C#N)c2nc3ccccc3nc21 (stereo unspecified),-47,94*,96,0,/,68*
CN1OC[C@@H]2CN(C(=O)c3ccc([N+](=O)[O-])cc3)[C@H](c3ccccc3Br)C[C@@H]21,/,39*,/,/,/,-16
Cc1ccc([C@H]2C(C(=O)O)=CC[C@@H](c3ccc(C)cc3)N2S(=O)(=O)c2ccccc2C)cc1,/,35*,5,17,0,-6
